We go through 91 compounds from PubChem BioAssay AID504607 (Sanford-Burnham Center for Chemical Genomics, 2011).

The campaign covered roughly 6,200 compounds. About 4,800 (77%) were called active. So high a share suggests a set chosen from earlier hits. Not all results are given here. Values without a mark were called inactive.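 How the source made its calls: active means mean inhibition at 8 µM reaching about 37%, which flags the compound as non-specific (limit read from the data); inactive means the rest.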

The test can be described thus: full-length luciferase signal inhibition, confirmation, counter-screen for Mdm2/MdmX interaction inhibitor project, cell-based, single concentration, SaOS-2 (AID 504607).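 Further: p53-null SaOS-2 cells with luciferase driven by a doxycycline-inducible promoter; compound on cells about two nights before reading with doxycycline added after day one.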 The note with it: SaOS-2 full-length luciferase counterscreen, luminescence; at 8 µM; hits give high values.
On to `C=CCn1c(C)cc(C2=NNC(=NCC)SC2)c1C`, for which the inhibition is 24.4%.
As for `COc1ccccc1C1C2=C(COC2=O)Nc2cc3c(cc21)OCO3` (stereo unspecified), the figure is 90.3% (active); as for `COc1ccc(Cc2nnc(N/N=C/c3ccccc3O)[nH]c2=O)cc1OC`, 38.6% (active); as for `CCCOc1ccccc1C1CC(=O)Nc2cc3c(cc21)OCO3` (stereo unspecified), 74.9% (active).
Next, `O=C(NC(Nc1nc2ccc([N+](=O)[O-])cc2s1)(C(F)(F)F)C(F)(F)F)c1ccccc1`: 8.11%; `O=C(CSc1cccc2cccnc12)N/N=C/c1cccnc1`: 68.1% (active).
Next, `CC(C)(C)CC(C)(C)NCC(O)COCCOc1ccc(Br)cc1` (stereo unspecified): 62.6% (active); `CN1CCN(CCCNC(=O)c2ccc(/C=C3\Oc4ccccc4N(Cc4ccc(Cl)cc4)C3=O)cc2)CC1`: 62.6% (active); `O=C1N/C(=C/c2cccn2-c2ccccc2)C(=O)N1c1cccc(Cl)c1`: 126% (active).
`FC(F)(F)c1nnc2c3ccccc3c(Cl)nn12`: the inhibition is 79.9% (active).
Regarding `Cc1cc(CNC(=O)c2cccc([N+](=O)[O-])c2)c2ccccc2n1`, the inhibition is 41.5% (active).
As for `CCc1ccc(-c2cc3c(=O)n(CC(=O)NCCCN4CCN(Cc5ccccc5)CC4)nc(C)n3n2)cc1`, the figure is 60.8% (active); as for `CCc1nc(C)cn1S(=O)(=O)c1cc([N+](=O)[O-])ccc1Cl`, 103% (active); as for `COc1ccccc1N1CCN(c2ncnc3sc(C)c(-c4ccccc4)c23)CC1`, 80.6% (active).
Next, `O=C(NNc1ccccc1Cl)C(O)(c1cccc(C(F)(F)F)c1)c1cccc(C(F)(F)F)c1`: 87.9% (active).
Next, `CCCCn1c(-c2cccc(C)c2)nc2cc3[nH]c(=O)c(C(C)C)nc3cc21`: 91.6% (active); `COc1ccc(/C=C/C(=O)c2ccc(NS(=O)(=O)c3ccc(C)cc3)cc2)cc1O`: 65.2% (active); `CCCc1nc(NCc2ccc3c(c2)OCO3)c2nnn(Cc3ccccc3Cl)c2n1`: 91.5% (active).
For `CCCC(=O)Nc1nc2ccc(NC(=O)c3cccnc3)cc2s1`, the inhibition is 108% (active).
As for `Cc1cc(C)c2[nH]c(=O)c(CN(Cc3ccccc3)C(=S)NCCCN(C)C)cc2c1`, the figure is 58.1% (active).
With `O=C(NCC1CCCO1)c1cc2c([nH]c3ccccc32)c(-c2ccc(F)cc2)n1` (stereo unspecified), the inhibition is 74.8% (active).
As for `Cc1cc(C(=O)NC2CCCc3c2cnn3-c2cccc(C)c2C)c(C)o1` (stereo unspecified), the figure is 91% (active); as for `Oc1cccc(/C=N/Nc2ccc(Cl)nn2)c1O`, 45.7% (active).
Next, `CC[C@]1(C(=O)OC)[C@H]2C(=O)N(Cc3ccccc3)C(=O)[C@H]2[C@H]2CN=C(SCc3ccc(C#N)cc3)N21`: 54.6% (active).
Consider `O=C(CCCN1C(=O)/C(=C/c2ccccc2)SC1=S)Nc1ccc(O)cc1`, for which the inhibition is 51.8% (active).
Regarding `COc1cccc(CNCCc2c[nH]c3ccccc23)c1OCc1ccccc1F`, the inhibition is 42% (active).
As for `Cc1cccn2c(=O)c3cc(C(=O)NCCN4CCOCC4)c(=N)n(Cc4cccnc4)c3nc12`, the figure is 57.1% (active).
In the case of `Cc1cccc(N(C)C(=O)c2cc3c(=O)[nH]c4ccc(C)cc4c3s2)c1`, the inhibition is 43.4% (active).
For `COc1cc(/C=N/NC(=O)Nc2ccccc2)ccc1OCCOc1ccccc1C`, the inhibition was 62.6% (active).
Consider `N#Cc1cccc(NC(=O)COC(=O)c2ccccc2C(=O)c2ccc(Cl)c([N+](=O)[O-])c2)c1`, for which the inhibition is 50.4% (active).
For `O=C(c1[nH]ncc1-c1ccc(Cl)cc1)C1CO1` (stereo unspecified), the inhibition was 45.8% (active).
Next, `Cc1ccccc1C(=O)N1CCN(c2ccc(NC(=O)c3cccs3)cc2)CC1`: 65.1% (active); `COc1cccc2cc(C(N)=O)/c(=N\NC(=O)c3ccccc3)oc12`: 137% (active).
Turning to `N#CC1=C(N)Oc2cc(O)ccc2C1C1CCCCC1` (stereo unspecified), the inhibition was 56.5% (active).
With `O=C(COc1ccccc1F)Nc1nc(-c2ccccn2)cs1`, the inhibition was 47.2% (active).
As to `CSc1nnc(NC(=O)c2nc(S(=O)(=O)Cc3ccc(C)cc3)ncc2Cl)s1`, the inhibition is 49.9% (active).
As for `Cn1nc(-c2ccccc2)c(CSc2cccc(Cl)c2)c1Cl`, the figure is 51.5% (active); as for `Cc1ccc(C2CC(=O)NC(SCC(=O)OCc3ccccc3)=C2C#N)o1` (stereo unspecified), 55.9% (active); as for `CC1(C)CC(N2CCN(C(c3ccccc3)c3ccccc3)CC2)=CC(=[N+]2CCCCC2)C1`, 55.6% (active).
In the case of `CCOc1ccc(-c2cc(C(=O)N/N=C/c3ccc(O)cc3)c3ccccc3n2)cc1`, the inhibition was 48.3% (active).
Next, `Fc1ccccc1/C=C1\CCCC2=C1Nc1ncnn1C2c1ccccc1F` (stereo unspecified): 3.26%; `NS(=O)(=O)c1ccc(N=Nc2c(O)[nH]c3ccc(Br)cc23)cc1`: 86.5% (active); `COc1ccc(C(=O)NC2CCCc3c2cnn3-c2cccc(C)c2C)c(OC)n1` (stereo unspecified): 54.8% (active).
Next, `Cc1oc2c(c1C(=O)N1CCOCC1)C(=O)c1ccccc1C2=O`: 56.8% (active); `CC(NC(=O)Nc1ccccc1)C(c1cccs1)N1CCN(c2ccccc2)CC1` (stereo unspecified): 58% (active); `CC(C)n1cnc2c(Nc3cccc(Cl)c3)nc(N(CCO)CCCO)nc21`: 47.6% (active).
As for `OCCNc1nc(Nc2ccc(Cl)c(Cl)c2)nc2ccccc12`, the figure is 24.3%.
Take `COc1cc2c(cc1OC)C(C)N(S(=O)(=O)c1cnc(Cl)c(Cl)c1)CC2` (stereo unspecified): the inhibition is 45.3% (active).
Next, `Oc1c(Cl)cc(Cl)c(Cl)c1Cc1c(O)c(Cl)cc(Cl)c1Cl`: 26.8%.
In the case of `O=C(CSc1nc2ccccc2c(=O)[nH]1)Nc1nc(-c2ccc(Br)cc2)cs1`, the inhibition is 47.8% (active).
Next, `COc1ccc(C(C(=O)NC2CCCCC2)N(C(=O)CCl)c2ccccc2Cl)cc1` (stereo unspecified): 78.5% (active).
Consider `COc1ccccc1-n1nnnc1S(=O)(=O)Cc1ccc(Cl)cc1`, for which the inhibition is 52.1% (active).
Next, `CC(=O)Oc1c(C(=O)c2nnc(C)o2)c(=O)n(Cc2ccccc2)c2ccccc12`: 36.5% (active); `CCCCCCCCn1c2c(c(=N)c3c1CCC3)CCCC2`: 22%.
Next, `CN(Cc1ccccc1)CC(O)COc1ccc(CNCc2cc3ccccc3s2)cc1` (stereo unspecified): 79.3% (active).
As for `CN(NC(=O)c1ccccc1F)c1nc(C(F)(F)F)nc2ccccc12`, the figure is 63.5% (active); as for `Cc1c(CN2CCC(CO)(CCOc3ccccc3)CC2)[nH]c2ccc(Cl)cc12`, 53.7% (active).
In the case of `COc1ccc(OC)c(C2C3=C(N=c4s/c(=C\c5cccc(O)c5)c(=O)n42)c2ccccc2CC3)c1` (stereo unspecified), the inhibition is 41.8% (active).
For the compound `COc1ccc(C(=O)O/N=C(\N)Cc2ccc(Cl)cc2Cl)cc1OC`, the inhibition was 47.8% (active).
For the compound `CN(C)c1ccnc2sc3c(=O)n(Cc4ccccc4)cnc3c12`, the inhibition was 15.1%.
Regarding `Cc1ccccc1OCCOc1ccc([N+](=O)[O-])cc1/C=N/n1cnnc1`, the inhibition is 89% (active).
As for `Cc1cccc(-n2ncc(Cl)c(Cl)c2=O)c1`, the figure is 0.23%; as for `O=C(CSc1nc(Nc2ccccc2)nc(N2CCOCC2)n1)Nc1cc(Cl)ccc1O`, 65.1% (active).
On to `Cn1c(C(=O)NCCCN2CCN(c3cccc(Cl)c3)CC2)cc2c(=O)n(C)c3ccccc3c21`, for which the inhibition was 61.5% (active).
Take `CN(c1ccc2nc3ccccc3c(=O)n2n1)C1CCCCC1`: the inhibition was 27.7%.
As for `COc1cccc2sc(NNC(=O)c3nc4ccccc4s3)nc12`, the figure is 68.2% (active).
On to `CCN1C(=O)/C(=C\N2CCN(c3cccc(Cl)c3)CC2)SC1=S`, for which the inhibition was 72.2% (active).
As for `Oc1c(CN2CCN(c3ccc(F)cc3)CC2)cc(Cl)c2cccnc12`, the figure is 25.7%; as for `Cc1cccc(NC(=O)Nc2cccc(Oc3c(F)c(F)c(F)c(F)c3F)c2)c1`, 32.5%.
As to `CCc1ccc(N(CC)c2ncnc3nc[nH]c23)cc1`, the inhibition was 41.2% (active).
For the compound `O=[N+]([O-])/C=C/c1ccc2c(ccn2Cc2ccccc2)c1`, the inhibition is 49% (active).
`Cc1ccccc1NC(=O)CSc1nc2ccc(Nc3nc(N4CCOCC4)nc(N4CCOCC4)n3)cc2s1`: the inhibition is 81.4% (active).
Turning to `CC1CCN(C(=O)c2ccc(S(=O)(=O)Cc3cc(F)ccc3F)c([N+](=O)[O-])c2)CC1`, the inhibition was 44.1% (active).
Next, `CC(=O)c1ccc(Oc2cc(C)nc(-n3nc(C)cc3C)n2)cc1`: 78.7% (active); `COc1ccc(/C=C/C(=O)Nc2ccc(C34CC5CC(CC(O)(C5)C3)C4)cc2)cc1OC`: 85.7% (active); `COc1ccc(C2=Nn3c(nnc3-c3ccccc3OC)SC2)cc1OC1CCCC1`: 68.2% (active).
As for `CC(NC(=O)c1ccc(N2CCNCC2)c([N+](=O)[O-])c1)C12CC3CC(CC(C3)C1)C2` (stereo unspecified), the figure is 56.5% (active).
As for `Cc1cccc(Nc2ccccc2C(=O)NCc2ccco2)c1C`, the figure is 39.6% (active); as for `COc1cc(NS(=O)(=O)c2ccc3ccccc3c2)c2ncccc2c1`, 22.5%; as for `Cc1ccc(-c2nc3ccccc3[nH]2)cc1NC(=O)c1sc2ccccc2c1Cl`, 18.5%.
For `COc1ccc(CCn2c(=N)c(C(=O)NCC3CCCO3)cc3c(=O)n4cccc(C)c4nc32)cc1OC` (stereo unspecified), the inhibition was 54% (active).
As for `CN(C)CC(O)COc1ccc(C(C)(C)c2ccc(OCC(O)CN(C)C)cc2)cc1` (stereo unspecified), the figure is 56.8% (active); as for `CCCCNC(=O)C(C)N(CCN(C)C)C(=O)CCCCCN1C(=O)NC(c2ccc(Cl)cc2)C(C(=O)OCc2ccccc2)=C1C` (stereo unspecified), 27.8%; as for `CCN1CCN(CCNC(=O)c2ccc(/C=C3/Sc4ccccc4N(Cc4cccc(C)c4)C3=O)cc2)CC1`, 27.6%.
Next, `Oc1c(Br)cccc1/C=N/Nc1c(F)c(F)c(F)c(F)c1F`: 56.7% (active); `COc1ccc(-c2ccc(Nc3ccc(S(=O)(=O)N4CCCC4)cc3)nn2)cc1OC`: 77.8% (active).
As for `O=C1/C(=C\c2ccccc2Cl)SC(=S)N1CCC(=O)N1CCCc2ccccc21`, the figure is 43.1% (active); as for `CCCCCCCCCCOC(=O)Cn1c(COc2ccc(C)cc2)[n+](C)c2ccccc21`, 59.5% (active).
On to `O=C(N/N=C\c1cc2c(cc1Cl)OCO2)c1ccc(Br)s1`, for which the inhibition is 94.6% (active).
Turning to `C=CCn1c(SCc2c(C)noc2C)nc2sc3c(c2c1=O)CCC(C)C3` (stereo unspecified), the inhibition was 52.9% (active).
Next, `Cc1ccc(CS(=O)(=O)c2ncc(Cl)c(C(=O)Nc3nnc(C)s3)n2)cc1`: 50.9% (active).
